High-throughput results (PubChem BioAssay)
The list is not random: actives were taken first. Their share in the collection is about 4.4%.
PfHsp90 set2: reduces growth (ATP signal) of yeast expressing P. falciparum Hsp90. S. cerevisiae expressing PfHsp90, BacTiter-Glo ATP, 48 h; yeast lacking PDR1 and PDR3 efflux regulators. inhibition, % at 9.4 µM. 0.32% of 310,000 active. AID 504621;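 active = every replicate shows inhibition above about 80%, whatever the replicate mean, limit read from the data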
TIM10 inh: growth inhibitors of TIM10 yeast strain | S. cerevisiae TIM10 strain growth, BacTiter-Glo luminescence, 24 h | inhibition, % at 10 µM | 1.4% of 330,000 active;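 active = inhibition of 40% or more at the single tested concentration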;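 note: wild-type TIM10 isogenic control strain grown at permissive 25 °C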
tim10-1 inh: growth inhibitors of tim10-1 mutant yeast; S. cerevisiae tim10-1 ts strain growth, BacTiter-Glo, 24 h; inhibition, % at 20 µM; 2.2% of 330,000 active; AID 463190;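 active = inhibition of at least 40%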;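 note: mutant grown at 25 °C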
tim23-1 inh: tim23-1 yeast growth inhibition. S. cerevisiae tim23-1 growth, BacTiter-Glo luminescence, 24 h. inhibition, % at 20 µM. 1.3% of 330,000 active. AID 463212;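 active = growth inhibition of the mutant yeast at or above 50%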;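 note: temperature-sensitive mutant grown at 25 °C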
Mot1-301 SUMO: inhibitors of SUMOylation pathway: yeast Mot1-301 growth rescue; S. cerevisiae Mot1-301 growth rescue, ATP luminescence, 38.5C; percent above DMSO median, 100 means doubled; growth rescue, % at 18.8 µM; 1% of 320,000 active;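 active = every valid replicate shows activation above 250% relative to neutral control wells; inactive = the rest, any valid replicate at or below 250%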
tim10-1 confirm: confirmation of tim10-1 mutant yeast growth inhibitors. shares compounds with tim10-1 inh. S. cerevisiae tim10-1 ts strain growth, BacTiter-Glo, 24 h. inhibition, % at 20 µM. 56% of 7,400 active. AID 463213;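 active = inhibition of yeast growth at or above a set limit in either of two repeat tests at 20 µM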;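 note: tim10-1 mutant grown at permissive 25 °C to find synthetic lethal compounds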
Each line names hits and unclear results; the compound was inactive in the other large screens (follow-up assays come after a bar, where shown).

CC1CN(C(=O)CSc2nnc(NC(=O)NC(C)(C)C)s2)CC(C)O1 (centres undefined)	none (no result: PfHsp90 set2)
O=C(Nc1ccc(Nc2ccccc2)cc1)c1cccc(F)c1	none
Cc1ccc(OCCOC(=O)CN2C(=O)NC3(CCCC3)C2=O)cc1	none
CCC(C)N(C(=O)COC(=O)c1cc([N+](=O)[O-])ccc1N)C1CCS(=O)(=O)C1 (centres undefined)	none (no result: PfHsp90 set2)
C/C(N)=C(/C#N)C(=O)CSc1nnc(C)n1-c1ccccc1	none
COC(=O)C1=C(C)NC(C)=C(C(=O)OC)C1c1ccc(-c2cccc([N+](=O)[O-])c2)o1	none
COc1ccccc1-c1nc(C(=O)NCC2CCCO2)cc2c1[nH]c1ccccc12 (centres undefined)	tim10-1 inh 43 | tim10-1 confirm inactive
CCOc1ccccc1NC(=O)CCS(=O)(=O)c1ccc(Br)cc1	tim10-1 inh 41.3 | tim10-1 confirm 38.9
O=C(Cn1cnc2c(NC(=O)OCc3ccccc3)ncnc21)NCc1ccccn1	none
O=C(Cc1ccc(Br)cc1)N1CCN(C(=O)c2ccccc2)CC1	none
O=C(/C=C\c1ccco1)Nc1ccc(N2CCN(C(=O)c3ccccc3)CC2)cc1	tim10-1 inh 42 | tim10-1 confirm 32
COc1cc(C(c2c(C)[nH][nH]c2=O)c2c(C)[nH][nH]c2=O)ccc1OCc1ccc([N+](=O)[O-])cc1	tim10-1 inh 56.9 (no result: PfHsp90 set2) | tim10-1 confirm 51.0
COC(=O)c1c(NC(=O)c2nn(C)cc2Cl)sc2c1CCCC2	tim10-1 inh 49.9 (no result: PfHsp90 set2) | tim10-1 confirm inactive
O=C1/C(=C/c2ccccn2)SC(=S)N1Nc1ncc(C(F)(F)F)cc1Cl	none (no result: TIM10 inh, tim10-1 inh, tim23-1 inh, Mot1-301 SUMO)
O=C(NCCN1C(=O)S/C(=C\c2ccc(OC(F)F)cc2)C1=O)C1=COCCO1	tim10-1 inh 44 (no result: PfHsp90 set2) | tim10-1 confirm inactive
CCc1c(C)sc(NC(=O)c2ccoc2C)c1C(N)=O	none
Cc1scc(C(=O)N/N=C/c2ccc([N+](=O)[O-])o2)c1C	tim10-1 inh 46 (no result: PfHsp90 set2) | tim10-1 confirm inactive
Cc1ccc(-n2[nH]c3c4c(ccc3c2=O)C(=O)c2ccccc2C4=O)cc1	none
COc1ccc(-c2nc(NC(C)=O)sc2-c2ccccc2)cc1	tim10-1 inh 42 | tim10-1 confirm inactive
CSCCC(NC(=O)COc1ccccc1)C(=O)N(C)CC(=O)Nc1c(C)cccc1C (centres undefined)	none (no result: PfHsp90 set2)
O=C(c1ccccc1Cc1ccccc1)N1CCN(S(=O)(=O)c2ccccc2[N+](=O)[O-])CC1	none
COc1cc(C(=O)O/N=C(\N)c2ccc([N+](=O)[O-])cc2)cc(OC)c1OC	tim10-1 inh 59.3 | tim10-1 confirm 47.5
COc1cc(CCC(=O)Nc2c(C(=O)N3CCN(c4ccccc4OC)CC3)oc3ccccc23)on1	tim10-1 inh 42.4 | tim10-1 confirm inactive
COc1ccccc1NC(=S)NC(=O)C(C)(C)C	tim10-1 inh 49.5 | tim10-1 confirm inactive
Cc1ccc(C(=O)Nc2ccc(C(=O)N3CCCCC3C)cc2)cc1 (centres undefined)	tim10-1 inh 46.5 | tim10-1 confirm inactive
CCN1C(=O)/C(=C/c2c(C)nn(C)c2C)SC1=S	tim10-1 inh 55 (no result: PfHsp90 set2) | tim10-1 confirm 44
CC(CNC(=O)c1cc(COc2c(F)cccc2F)on1)c1ccccc1 (centres undefined)	none
CCCCN1c2ccccc2N(CCCO)c2cc(C)nnc21	tim10-1 inh 45 | tim10-1 confirm inactive
CC(C)(C)NC(=O)NC(=O)COc1ccc(Br)cc1Br	tim10-1 inh 46 | tim10-1 confirm 34
O=C(Nc1ccc(C(=O)N2CCN(c3ccc(F)cc3)CC2)cc1)C1=CSCCO1	tim10-1 inh 47 | tim10-1 confirm 36
O=C(Nc1c(Cl)ccc2nsnc12)c1ccc([N+](=O)[O-])o1	tim10-1 inh 51.6 | tim10-1 confirm 33.4
CC1(C)Cc2c(cnn2-c2ccc(F)cc2)C(NC(=O)c2ccco2)C1 (centres undefined)	none
CCc1nc2ccc(C(=O)N3CCN(c4cccc(C(F)(F)F)c4)CC3)cc2nc1CC	tim10-1 inh 42 | tim10-1 confirm inactive
CN(C(=S)NC(=O)c1ccc(Cl)cc1)C1CCCCC1	tim10-1 inh 42.2 | tim10-1 confirm inactive
CC(C)c1nc(NCc2ccccc2)c(C#N)c2c1CCCC2	none
O=C(Nc1ccc(F)cc1F)c1ccc(-n2cccn2)nc1	none (no result: Mot1-301 SUMO)
CCC(C)c1ccc(NC(=O)c2cccnc2)cc1 (centres undefined)	none
CCCC(O)(c1ccc(OC)cc1)C(CN1CCOCC1)c1ccc(Cl)cc1 (centres undefined)	none
Cc1sc2ncnc(N/N=C/c3ccc(O)cc3)c2c1C	none
Cc1nn(-c2nnc(NCc3ccccc3)nn2)c(C)c1Br	tim10-1 inh 49 | tim10-1 confirm inactive
CCOC(=O)c1cccnc1SCC(=O)N(CC)c1cccc(C)c1	tim10-1 inh 40 (no result: PfHsp90 set2) | tim10-1 confirm 35
CCOC(=O)c1ccc(NC(=O)c2ccccc2[N+](=O)[O-])cc1	none
C=CCc1cccc(CNc2nc3ccccc3n2C(C)C)c1O	tim10-1 inh 43 | tim10-1 confirm 34
O=C(Nc1ncc2c(n1)CC(c1cccc(Cl)c1)CC2=O)c1ccco1 (centres undefined)	tim10-1 inh 41 | tim10-1 confirm 32
O=C(CCCOc1ccc(Cl)cc1Cl)n1nnc2ccccc21	tim10-1 inh 54 | tim10-1 confirm 39
COCCN(C(=S)Nc1ccc(OC)cc1)C(C)c1cccs1 (centres undefined)	tim10-1 inh 41 | tim10-1 confirm inactive
Clc1cccc(Cl)c1/C=C/c1ccn[nH]1	tim10-1 inh 55 | tim10-1 confirm 40
COC(=O)/C=C/c1ccccc1CN1[C@@H](CC(=O)OC)c2ccccc2S1(=O)=O	none
O=c1[nH]cnc2c1c(-c1ccccc1)cn2-c1ccccc1	none
COc1ccc(N2CCN(C(=O)COC(=O)c3oc4ccccc4c3C)CC2)cc1	none
COc1ccc(N2CCN(C(=O)c3ccc(NC(=O)C4=CSCCO4)cc3)CC2)cc1	tim10-1 inh 43 | tim10-1 confirm 29
Cc1ccc(-c2csc(N3CCN(c4cc5c(cc4Cl)nc(C)n5CCN4CCCCC4)CC3)n2)cc1	tim10-1 inh 40.5 (no result: PfHsp90 set2) | tim10-1 confirm inactive
CCOc1ccccc1NC(=O)C(OC(=O)c1ccc(O)cc1)c1ccccc1 (centres undefined)	tim10-1 inh 41.6 | tim10-1 confirm 37.9
COC(=O)Cc1cn(-c2ncc(C(F)(F)F)cc2Cl)c2ccccc12	none
O=C(CCl)Nc1ccccc1Sc1ccccc1	none
CCOc1cc(C(=O)Nc2cc(C(=O)OC)ccc2C)ccc1OCC(=O)N1CCOCC1	none
CC(C)C[C@@H](CSc1ccc(Br)cc1)N1CCN(CC(C)C)CCC1=O	tim10-1 inh 40.2 (no result: PfHsp90 set2) | tim10-1 confirm 32.2
CCOC(=O)C1(CCOc2ccccc2)CCN(Cc2nccn2CC)CC1	none
